# Bioassay records (PubChem BioAssay)
# Rows were chosen to be rich in hits. Some 6% of all compounds tested hit in one or more screens of this group.
# D1 PAM: human D1 dopamine receptor positive modulation. potentiation, % at 10 µM. 0.036% of 360,000 active. HEK293 TREx D1 cells, calcium flux, dopamine EC20 potentiation; in the data active means potentiation above about 30%
# Target sequence (P21728 whole entry, looked up): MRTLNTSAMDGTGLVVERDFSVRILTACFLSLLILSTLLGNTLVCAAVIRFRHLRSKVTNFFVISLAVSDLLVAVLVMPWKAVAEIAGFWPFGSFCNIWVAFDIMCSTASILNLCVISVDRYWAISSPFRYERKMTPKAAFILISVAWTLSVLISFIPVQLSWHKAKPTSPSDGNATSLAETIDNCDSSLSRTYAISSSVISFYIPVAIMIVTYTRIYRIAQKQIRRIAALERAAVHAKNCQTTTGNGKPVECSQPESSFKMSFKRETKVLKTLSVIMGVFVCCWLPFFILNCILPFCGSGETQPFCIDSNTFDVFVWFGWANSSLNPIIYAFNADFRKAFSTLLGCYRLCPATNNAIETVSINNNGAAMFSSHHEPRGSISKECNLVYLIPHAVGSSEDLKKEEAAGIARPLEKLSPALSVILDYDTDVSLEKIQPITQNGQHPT
# D1 antagonist: blocks dopamine activation of the human D1 receptor; P21728; HEK293 TREx D1 cells, calcium flux, dopamine EC80; hits give low values; activity change, negative = inhibition, % at 10 µM; 3.2% of 360,000 active; AID 504652; in the data active means activity change below about -30%
#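 Calcium flux readout: force-coupled, inducible Hek293 Trex D1 line, cells induced overnight at 30 C with tetracycline, dye-loaded 30–90 min at RT. Antagonism scored against EC80 dopamine challenge given 180 s after compound.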
# D3 antag: D3 dopamine receptor (human) antagonism. P35462. D3R cells, DiscoveRx beta-arrestin luminescence, antagonist mode; hits give low values. max response, negative = inhibition, %. 2.5% of 360,000 active. AID 652054; in the data active means max response below about -50%; inconclusive means no clear call, values can overlap the other calls
#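 Cells plated overnight at 1500 cells/well, then exposed to library compounds with dopamine controls for 90 minutes at 37 degrees C. DiscoveRx reagent added for 30–60 minutes at room temperature; luminescence read, quantitative HTS format.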
# DRD3 agonist: agonists of human D3 dopamine receptor; D3R DiscoveRx beta-arrestin cells, luminescence, 90 min; max activation, %; 0.58% of 410,000 active; AID 652048; in the data active means max activation above about 30%
#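 Agonist mode: compounds and dopamine controls were applied to plated cells for 90 min at 37 degrees C after an overnight attachment at 1500 cells/well. Luminescent read-out followed 30 - 60 minutes at room temperature with DiscoveRx detection reagent.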
# D1 ag: agonists of human D1 dopamine receptor; 1% of 360,000 active; P21728; activation, % at 2 µM; AID 504660; HEK293 T-REx D1 cells, calcium flux, agonist mode; in the data active means activation above about 30%
#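 Inducible HEK293 T-REx D1 cells, force-coupled to calcium signalling, were plated at 4000 cells/well with tetracycline and held overnight at 30 C. After no-wash calcium dye loading, compound-evoked calcium rise over 180 s flagged agonists.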
# Hits are given with their value; 0 = inactive; ? = inconclusive; - = not tested or not shown; ! = not confirmed by another sample.
SMILES,D1 PAM,D1 antagonist,D3 antag,DRD3 agonist,D1 ag
O=C(CN1CCSc2ccccc21)NCc1ccccc1F,0,0,-,0,0
COc1ccccc1C1CCN(Cc2ccccc2Cl)CC1,0,0,-75.3,0,0
Cc1cc(NC(=O)CCN2CCC(C)CC2)ccc1Br,0,0,-106,0,0
Cc1cc(C)c(NC(=O)CSc2ccc(-c3ccccn3)nn2)c(C)c1,0,-48!,0,0,0
COc1ccc(C=C2C(=O)c3ccccc3C2=O)cc1O,0,0,0,0,0
CC1CCN(C(=O)N2c3ccccc3Sc3ccccc32)CC1,0,0,0,0,0
CCC(C)c1ccc(NC(=S)NC2CCN(Cc3ccccc3)CC2)cc1 (configuration not stated),0,0,?,0,0
CCS(=O)(=O)N1CCc2cc(C(=O)N3CCN(c4ccccc4)CC3)ccc21,0,0,-,0,0
CCOC(=O)C1CN(S(=O)(=O)c2ccc(C)cc2)c2ccccc2O1 (configuration not stated),0,-45,0,0,0
COC(=O)c1ccc(NC(=O)CSc2cn(CC(=O)N3CCCCC3)c3ccccc23)cc1,0,0,-,0,0
CCCCOc1cccc(C2C(C(=O)c3ccc(C)o3)=C(O)C(=O)N2c2nnc(C)s2)c1 (configuration not stated),0,0,0,0,0
Cc1ccc(S(=O)(=O)NC(=O)C2(C)CCN2C(=O)COc2ccc(Cl)cc2)nc1 (configuration not stated),-,-,0,0,-
COc1ccc(CN2CCCC(C(=O)N3CCCC3)C2)c(OC)c1OC (configuration not stated),-,-,0,0,-
CCCc1cc(=O)oc2c(CN3CCN(C)CC3)c(O)c(Cl)cc12,0,0,0,0,0
O=C1c2ccccc2S(=O)N1c1cccc(F)c1 (configuration not stated),-,-,0,0,-
CN(C)c1nc(N)nc(-c2cccnc2)n1,0,0,0,0,0
COc1ccc(NC(=O)c2nc(S(=O)(=O)Cc3cccc(C)c3)ncc2Cl)c(OC)c1,0,0,-115.8,0,0
CCCCc1ccc(-n2nc3cc(Cl)c(NC(=O)c4ccc(OC)cc4)cc3n2)cc1,0,0,-,0,0
Cc1cc2c(s1)c1cnn(Cc3c(C)cc(F)cc3C)c(=O)c1n2C,0,0,-,-,0
CN(C)C(=O)c1ccc2c(c1)N(CC(=O)NCc1ccc(F)cc1)C(=O)C1CCCCN21 (configuration not stated),0,0,-,0,0
CCc1ccc(NCc2cc3cc4c(cc3n(CC(=O)Nc3ccc(C)cc3)c2=O)OCO4)cc1,0,0,-,0,48.5
Cc1cc2nc(-c3ccc(C#N)cc3)c(Cc3cccc(F)c3)n2c(C)c1Br,-,-,0,0,-
Cc1cc(C)c(NC(=O)COC(=O)c2cccc3c2C(=O)c2ccccc2C3=O)c(C)c1,0,0,0,32,0
Cc1cc(C(=O)CN2C(=O)NC3(CCCC3)C2=O)c(C)n1-c1ccc2c(c1)OCO2,0,0,0,0,0
N#Cc1nc(COc2ccccc2Cl)oc1NCCc1ccccc1,0,0,-,0,0
SMILES,D1 PAM,D1 antagonist,D3 antag,DRD3 agonist,D1 ag
COC(=O)[C@@]1(Sc2ccc(C)cc2)CC(=O)N[C@@H]1c1ccco1,-,-,0,0,-
COc1ccc(CNC(=O)c2ccc3c(c2)N(Cc2ccc(C)cc2)CCS3)cc1,0,0,-,0,0
C[C@H]1CNC(=O)c2c(C(=O)Nc3ccc(CNC(=O)OC(C)(C)C)cc3)ncn21,-,-,0,34.0,-
COc1ccc(C2c3c4c(n(C)c3CCN2C)CCN(C)C4c2ccc(OC)cc2)cc1 (configuration not stated),0,-31,0,0,0
Oc1ccc(-c2nc3ncccn3c2Nc2ccc3c(c2)OCO3)cc1,0,0,-55,0,0
Cc1cc(C)nc(/N=C(\N)Nc2ccc(C(C)C)cc2)n1,0,0,0,0,35
O=C(c1ccc(CS(=O)Cc2ccccc2Cl)o1)N1CCN(c2cccc(Cl)c2)CC1 (configuration not stated),0,-45.0,0,0,0
c1coc(-c2nc3ccccn3c2Nc2ccc3c(c2)OCCO3)c1,0,-49,-,0,0
CCOc1ccc(OCCCCOc2ccccc2C(C)=O)cc1,0,0,0,0,0
O=C(CSc1nnc(CNc2ccc(Cl)cc2)n1Cc1ccccc1)NCc1ccco1,0,-32.0,?,0,0
CCCN(C(=O)C1CCN(S(=O)(=O)c2c(C)noc2/C=C/c2ccc(C)cc2)CC1)c1ccccc1F,0,0,-,0,0
COc1ccc(C(=O)COC(=O)c2cccc(-n3cnnn3)c2)c(OC)c1,0,0,0,36.4,0
